Experimental findings from PubChem BioAssay (NCATS) are described below.

Inconclusive results are not listed. The source made the active and inactive calls. Calls follow the shape of the dose curve; as a rule, active = well fitted inhibition curve with a large enough effect; inconclusive = small, poorly fitted or top-dose-only effect; inactive = flat fitted curve, though single readings scatter.

Common to all, as to experiment: qHTS profiling for inhibitors of Plasmodium falciparum proliferation (AID 504749); also: nearly all actives have a fitted effect of over 60% in size
Settings in all cases: P. falciparum in erythrocytes, SYBR Green DNA, 72 h; series mostly up to 28.7 µM

One experiment deals with ATS95. In a few lines:
(§1)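 Readout was DNA-dye fluorescence from lysed cultures, ex 485/em 535 nm. Parasitized red cells had grown 72 h with compound; data scaled between 0.29 uM artemisinin and DMSO wells and corrected using vehicle-only plates.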

The subject of a further experiment is C2A. In a few lines: as §1
The next experiment deals with CP185. The procedure, abridged: as §1
The test system of the next experiment is CP191. In a few lines: as §1
A further experiment relates to CP192. In a few lines: as §1
Another experiment relates to CP194. The procedure, abridged: as §1
Another experiment deals with CP203. In a few lines:
as §1

The test system of the next experiment is CP211. The procedure, abridged:
as §1

The subject of another experiment is CP215. The procedure, abridged: as §1
The test system of a further experiment is CP217. The procedure, abridged: as §1
The test system of another experiment is CP237. In a few lines:
as §1

The next experiment deals with CP238. In a few lines: as §1
Another experiment deals with CP247. In a few lines:
as §1

The subject of a further experiment is CP252. The procedure, abridged:
as §1

In another experiment the test system is CP256. The procedure, abridged: as §1
Another experiment has as its system CP260. The procedure, abridged: as §1
For another experiment, the system named is CP262. The procedure, abridged: as §1
In another experiment the test system is CP265. The procedure, abridged:
as §1

The subject of a further experiment is CP201. The procedure, abridged:
as §1

For another experiment, the system named is CP250. The procedure, abridged: as §1
Potency is read from the fitted curve at half-maximal effect.

Regarding `NC(=S)N=Nc1ccc(NN=C(N)N)cc1`, the Potency in the experiment with ATS95 was 10 µM (active); in the experiment on C2A it was 5.62 µM (active); in the experiment on CP185, 11.2 µM (active); with CP191 it was 4.47 µM (active); in the experiment on CP192, 8.49 µM (active); in the experiment with CP194, 7.57 µM (active). Further, the Potency in the experiment on CP203 was 12 µM (active); in the experiment on CP211, 7.57 µM (active); with CP215, 7.57 µM (active); in the experiment on CP217, 12.6 µM (active); with CP237, 10 µM (active); with CP238 it was 11.2 µM (active). The Potency with CP247 is 11.2 µM (active); with CP252, 8.91 µM (active); in the experiment with CP256, 1.58 µM (active); in the experiment on CP260, 7.94 µM (active); with CP262 it was 6.01 µM (active); in the experiment with CP265, 12.6 µM (active).

As to `CCCCC[C@H](O)/C=C/[C@@H]1[C@H]2C/C(=C/CCCC(=O)O)O[C@H]2C[C@H]1O`, the Potency entry with ATS95, in the experiment on C2A, in the experiment on CP185, in the experiment with CP191, in the experiment with CP192 and in the experiment with CP194 was “inactive” throughout. The Potency result with CP201, in the experiment on CP211, in the experiment on CP215, with CP217, in the experiment on CP237 and in the experiment with CP238 was “inactive” throughout. Moreover, the Potency entry in the experiment with CP247, in the experiment with CP250, in the experiment on CP252, with CP256, with CP262 and in the experiment with CP265 was “inactive” in each case.

As to `NC(=O)CC[C@@H]1NC(=O)[C@H](Cc2ccccc2)NC(=O)[C@H](Cc2ccc(O)cc2)NC(=O)[C@@H](N)CSSC[C@@H](C(=O)N2CCC[C@H]2C(=O)N[C@@H](CCCN=C(N)N)C(=O)NCC(N)=O)NC(=O)[C@H](CC(N)=O)NC1=O`, the Potency result with ATS95, with C2A, in the experiment with CP185, in the experiment on CP192, with CP194 and in the experiment with CP201 was “inactive” throughout. In addition, the Potency result in the experiment on CP203, in the experiment with CP211, with CP215, with CP217, in the experiment on CP237 and in the experiment on CP238 was “inactive” in each case. In addition, the Potency result in the experiment with CP247, in the experiment with CP250, with CP252, in the experiment on CP256 and in the experiment with CP262 was “inactive” each time. Also, in the experiment on CP260, the Potency is 2.24 µM (active).

On to `O=C(OCc1ccccc1)c1cccnc1`, for which the Potency entry in the experiment on ATS95, in the experiment on C2A, in the experiment with CP185, with CP192, in the experiment on CP201 and with CP203 was “inactive” in each case. The Potency entry in the experiment with CP211, in the experiment with CP217, in the experiment with CP237, in the experiment with CP238, in the experiment on CP247 and in the experiment on CP250 was “inactive” throughout. In addition, the Potency result in the experiment with CP252, in the experiment with CP262 and with CP265 was “inactive” in each case.

As to `[O-][N+](=Nc1ccccc1)c1ccccc1`, the Potency result in the experiment with ATS95, with C2A, in the experiment with CP185, in the experiment with CP191, with CP192 and with CP194 was “inactive” throughout. Besides, the Potency entry in the experiment on CP201, with CP211, in the experiment with CP215, in the experiment with CP217, in the experiment with CP237 and with CP238 was “inactive” throughout. Moreover, the Potency result in the experiment with CP247, with CP250, with CP252, with CP256, in the experiment with CP260 and in the experiment with CP262 was “inactive” in each case. Besides, the Potency result in the experiment on CP265 is “inactive”.

Regarding `CC[C@H]1OC(=O)[C@H](C)[C@@H](O[C@H]2C[C@@](C)(OC)[C@@H](O)[C@H](C)O2)[C@H](C)[C@@H](O[C@@H]2O[C@H](C)C[C@H](N(C)C)[C@H]2O)[C@](C)(O)C[C@@H](C)CN(C)[C@H](C)[C@@H](O)[C@]1(C)O`, the Potency with ATS95 is 7.94 µM (active); with C2A it was 4.47 µM (active); in the experiment with CP185 it was 5.01 µM (active); in the experiment with CP217 it was 5.62 µM (active); with CP237, 5.01 µM (active); in the experiment with CP238, 5.62 µM (active). Also, the Potency with CP252 was 4.47 µM (active); in the experiment on CP256 it was 2.24 µM (active); in the experiment on CP265 it was 10 µM (active).

`CC(C)C1=CC2=CC[C@@H]3[C@](C)(CCC[C@@]3(C)C(=O)O)[C@H]2CC1`: the Potency result with ATS95, in the experiment on C2A, with CP185, with CP191, in the experiment on CP217 and in the experiment on CP237 was “inactive” throughout. The Potency result with CP238, in the experiment on CP247, in the experiment with CP250, in the experiment with CP252, in the experiment with CP256 and in the experiment with CP260 was “inactive” in each case. In addition, the Potency entry with CP262 and with CP265 was “inactive” throughout.

Consider `CC1CC(OC(=O)C(O)c2ccccc2)CC(C)(C)C1` (centres undefined), for which the Potency result with ATS95, in the experiment on C2A, in the experiment on CP185, in the experiment with CP191, in the experiment with CP194 and with CP201 was “inactive” throughout. Moreover, the Potency result with CP203, with CP211, in the experiment on CP215, in the experiment with CP217, in the experiment on CP237 and in the experiment on CP238 was “inactive” in each case. For the same compound, the Potency entry in the experiment on CP247, with CP250, in the experiment with CP252, with CP256, with CP260 and with CP262 was “inactive” in each case. The Potency entry with CP265 was “inactive”.

Take `Cn1cc(NC(=O)c2cc(NC(=O)c3cc(NC=O)cn3C)cn2C)cc1C(=O)NCCC(=N)N`: the Potency with ATS95 was 6.31 µM (active); with C2A it was 7.94 µM (active); with CP185 it was 11.2 µM (active); in the experiment on CP191 it was 10 µM (active); with CP203 it was 12 µM (active); in the experiment with CP217, 7.08 µM (active). For the same compound, the Potency in the experiment with CP237 was 8.91 µM (active); with CP238 it was 11.2 µM (active); with CP247, 6.31 µM (active); with CP250, 7.94 µM (active); with CP252, 8.91 µM (active); in the experiment with CP256, 11.2 µM (active). Further, the Potency is 12.6 µM (active) in the experiment on CP260 and 11.2 µM (active) in the experiment on CP265.

As to `CCOc1cc(-c2nccc3cc(OC)c(OC)cc23)cc(OCC)c1OCC`, the Potency entry in the experiment on C2A and in the experiment on CP238 was “inactive” throughout. In the experiment on CP191, the Potency was 11.2 µM (active).

Consider `COC(=O)[C@@H](N)CS`, for which the Potency result in the experiment with C2A, in the experiment with CP185, in the experiment on CP191, in the experiment with CP192, in the experiment on CP194 and with CP201 was “inactive” throughout. The Potency result in the experiment on CP203, in the experiment with CP211, in the experiment with CP217, with CP237, in the experiment on CP238 and in the experiment with CP247 was “inactive” throughout. Also, the Potency entry in the experiment on CP250, in the experiment on CP252, with CP256, with CP260, with CP262 and with CP265 was “inactive” throughout.

With `CN(C)CCC=C1c2ccccc2C(C)(C)c2ccccc21`, the Potency result in the experiment on CP192, in the experiment with CP238 and in the experiment on CP247 was “inactive” in each case.

On to `O=c1n(CC2CO2)c(=O)n(CC2CO2)c(=O)n1CC1CO1` (centres undefined), for which the Potency entry in the experiment with CP201, in the experiment on CP211, in the experiment with CP215, in the experiment on CP217, with CP238 and in the experiment on CP256 was “inactive” each time.

Consider `N#Cc1ccc2c(c1)N(CCCN1CCC(O)CC1)c1ccccc1S2`, for which the Potency entry with C2A, in the experiment on CP192, with CP217, in the experiment on CP252 and in the experiment on CP262 was “inactive” in each case. Further, the Potency in the experiment with CP260 is 11.2 µM (active).

For `CCN(CC)CCC(=O)N1c2ccccc2Sc2ccc(Cl)cc21`, the Potency entry with CP192 and in the experiment on CP201 was “inactive” throughout. Further, the Potency with CP256 is 11.2 µM (active); with CP260, 8.91 µM (active).

On to `O=C(CCCN1CCN2CCCC2C1)c1ccc(F)cc1` (centres undefined), for which the Potency result with C2A, in the experiment on CP185, with CP191, with CP192, in the experiment with CP201 and in the experiment on CP203 was “inactive” in each case. The Potency result with CP215, in the experiment on CP217, in the experiment on CP247, with CP250, with CP252 and in the experiment with CP262 was “inactive” throughout. Further, the Potency in the experiment on CP237 was 10 µM (active).

On to `O=C(O[C@H]1CN2CCC1CC2)N1CCc2ccccc2[C@@H]1c1ccccc1`, for which the Potency result in the experiment on ATS95, with CP185, in the experiment on CP192, in the experiment with CP201, in the experiment on CP203 and with CP217 was “inactive” in each case. In addition, the Potency result with CP238, in the experiment on CP250, in the experiment on CP252, in the experiment on CP260, with CP262 and with CP265 was “inactive” in each case.
